# Inconclusive results are not listed. Active and inactive are the calls of the source. The calls were made as follows: active = hit-call score of the fitted dose curve at least 0.9, where 1 is the maximum; inconclusive = response in the unintended direction; inactive = score below 0.9.
# Test system: Sodium/Iodide Symporter (NIS), SLC5A5 (gene 6528)
# Assay: CPHEA_Stoker_NIS_Inhibition_RAIU: CPHEA's Radioactive Iodide Uptake (RAIU) Assay for Sodium/Iodide Symporter (NIS) Inhibition, Stoker and Laws Labs (AID 2283841)
# Description: CPHEA_Stoker_NIS is a cell-based, single-readout assay that uses hNIS-HEK293T-EPA, a novel human kidney cell line expressing human NIS, with measurements taken at 2 hours after chemical dosing in a 96-well plate. This radioactive iodide uptake (RAIU) assay is used to identify inhibitors of NIS-mediated iodide uptake. A parallel cytoxicity assay (Cell Titer Glo, Promega) was also run in the same cell line.CPHEA_Stoker_NIS_Inhibition_RAIU is one of 2 assay components measured from the CPHEA_Stoker_NIS assay. It is designed to make measurements of radioactive substrate uptake to understand transporter function, as detected with 125-i signals by MicroBeta radioactivity plate reader technology.Data from the assay component CPHEA_Stoker_NIS_Inhibition_RAIU was analyzed at the endpoint, CPHEA_Stoker_NIS_Inhibition_RAIU, in the positive analysis fitting direction relative to DMSO as the negative control and baseline of activity. Measures of radioactive substrate uptake for loss-of-signal activity can be used to understand the effects on transporter function at the pathway level as they relate to the sodium-iodide symporter, gene SLC5A5. To generalize the intended target to other relatable targets, this assay endpoint is annotated to the transporter intended target family, where the subfamily is sodium-iodide symporter (NIS).
# hNIS-HEK293T-EPA cells were seeded with a MultiFlo FX dispenser (BioTek, Winooski, VT) into ScintiPlate-96 microplates (Perkin Elmer, Waltham, MA) at a density of 4.0x10^4 cells per well in 200uL growth media and incubated for 40 hours before experimentation. On day of the assay, carrier-free 125I (Perkin-Elmer, Waltham, MA; specific activity: 17.4Ci/mg) was diluted with Hanks' balanced salt solution (Sigma, St. Louis, MO) supplemented with 10mM HEPES (uptake buffer; pH 7.4) at 5uCi/mL (288pg 125I/mL uptake buffer; 2.30nM). The assay was initiated by washing cells twice with 200uL uptake buffer using a 96-well Tecan HydroSpeed plate washer (Tecan, Mannedorf, Switzerland). Uptake buffer (59.7uL) was then added back to each well. Chemical samples (350nL at 200X) were administered using the HDR tool as previously described to achieve a 1X chemical/0.5% final DMSO concentration with subsequent addition of 10uL of 125I dilution (final [125I]: 329pM; 2.88pg/well) for a final reaction volume of 70uL/well. Cells were incubated at room temperature for 2 hours and then washed twice with 200uL ice cold uptake buffer. All uptake buffer was aspirated from wells, plates were sealed, and read on a MicroBeta2 plate reader (Perkin Elmer, Waltham, MA) using a detection protocol to measure CPM corresponding to intracellular 125I concentration. Each chemical concentration (0.001, 0.01, 0.1, 1.0, 10, and 100uM) was assayed in triplicate with three independent biological replicate plates (3 sequential cell passages). Additionally, a concentration response of NaClO4 (0.001, 0.01, 0.1, 1.0, 10, and 100uM) served as a positive control inhibition curve on each RAIU assay plate. DMSO control wells were assayed on each plate as a measure of maximum iodide uptake for normalization and determination of intra- and inter-assay variation. (Toxicol In Vitro, 2017, 40:66-78).
SMILES,outcome,AC50
Cc1ccc(-c2cc(C(F)(F)F)nn2-c2ccc(S(N)(=O)=O)cc2)cc1,inactive,–
CN(C)CCCN1c2ccccc2Sc2ccc(Cl)cc21,inactive,–
CC(COCC(C)OC(=O)c1ccccc1)OC(=O)c1ccccc1 (stereo not drawn),inactive,–
O=C(Oc1ccccc1)c1cccc(C(=O)Oc2ccccc2)c1,inactive,–
O=Cc1ccccc1C=O,inactive,–
CCN(CC)CCOc1ccc(C(=C(Cl)c2ccccc2)c2ccccc2)cc1,inactive,–
CCCCCCCCCCCCCCOS(=O)(=O)O,inactive,–
CCCCCCC(CCCCCCCCCCC(=O)OCC(COC(C)=O)OC(C)=O)OC(C)=O (stereo not drawn),inactive,–
O=C1OC(c2ccc(O)cc2)(c2ccc(O)cc2)c2ccccc21,–,0.722 µM (active)
Cc1c(C)c2c(c(C)c1O)CCC(C)(COc1ccc(CC3SC(=O)NC3=O)cc1)O2 (stereo not drawn),–,50 µM (active)
CC(=O)OCC(COC(C)=O)OC(C)=O,inactive,–
CC(=O)O[C@]1(C(C)=O)CC[C@H]2[C@@H]3C=C(Cl)C4=CC(=O)[C@@H]5C[C@@H]5[C@]4(C)[C@H]3CC[C@@]21C,inactive,–
CCC(C)N(C)C(=O)c1cc2ccccc2c(-c2ccccc2Cl)n1 (stereo not drawn),–,30 µM (active)

# Source: PubChem BioAssay (EPA / NIEHS)
